According to PubChem BioAssay AID1159580 (chemical genetic matrix, 2015):
Values joined by “and” are separate entries in the source; they are usually repeats but may differ in a detail not shown here. Equal values may be shown once. In all, about 5,500 compounds went through this assay and about 2,000 (36%) were called active. Inconclusive results (about 18%) are left out. No stated cut-off is given here; in the data, active means normalized growth mostly below about 0.91 (no sharp cut-off); inconclusive means no clear call, values can overlap the other calls; inactive means mostly above about 0.92. This is one part of the list.

Experiment: chemical genetic growth profiling, strain panel (AID 1159580);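 further: tested at 20 µM; growth read once vehicle control cultures reached saturation at 30 °C; 1 = growth at the plate median or of vehicle wells; lower values mean less growth of the strain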
Settings: S. cerevisiae deletion strains, growth OD

Measured: normalized growth

C#C[C@]1(O)CCC2C3CCc4cc(O)ccc4C3CC[C@@]21C (some centres not stated)
inactive: locus YAL013W, strain DEP1, hits give low values 1 | locus YAL021C, strain ccr4, hits give low values 1.06 | locus YAL026C, strain drs2, hits give low values 0.951 | locus YAL030W, strain snc1, hits give low values 1.02 | locus YBL061C, strain skt5, hits give low values 0.998 | locus YBR021W, strain FUR4, hits give low values 0.94 | locus YBR023C, strain chs3, hits give low values 0.996 | locus YBR171W, strain sec66, hits give low values 1.02 | locus YBR229C, strain ROT2, hits give low values 1.02 | locus YBR231C, strain swc5, hits give low values 1 | locus YBR279W, strain paf1, hits give low values 1 | locus YCL011C, strain gbp2, hits give low values 1.01 | locus YCL016C, strain dcc1, hits give low values 0.988 | locus YCL029C, strain bik1, hits give low values 0.942 | locus YCL061C, strain MRC1, hits give low values 0.968 | locus YCL069W, strain vba3, hits give low values 1.02 | locus YCR088W, strain abp1, hits give low values 1.02 | locus YDL005C, strain med2, hits give low values 1.04 | locus YDL040C, strain nat1, hits give low values 1.03 | locus YDL074C, strain BRE1, hits give low values 0.833 | locus YDL101C, strain DUN1, hits give low values 0.989 | locus YDL185W, strain tfp1, hits give low values 1.02 | locus YDL192W, strain arf1, hits give low values 1.01 | locus YDR001C, strain nth1, hits give low values 1.04 | locus YDR069C, strain doa4, hits give low values 0.991 | locus YDR101C, strain arx1, hits give low values 0.956 | locus YDR159W, strain sac3, hits give low values 0.908 | locus YDR162C, strain NBP2, hits give low values 0.843 | locus YDR297W, strain sur2, hits give low values 1.01 | locus YDR318W, strain mcm21, hits give low values 0.945 | locus YDR334W, strain swr1, hits give low values 1.05 | locus YDR335W, strain msn5, hits give low values 0.959 | locus YDR388W, hits give low values 1.02 | locus YDR502C, strain sam2, hits give low values 0.93 | locus YEL003W, strain gim4, hits give low values 0.938 | locus YEL037C, strain rad23, hits give low values 1.02 | locus YEL061C, strain CIN8 (second series), hits give low values 1.03 | locus YEL061C, strain CIN8, hits give low values 1.04 | locus YER015W, strain faa2, hits give low values 1.01 | locus YER016W, strain bim1, hits give low values 0.934 | locus YER110C, hits give low values 1.03 | locus YER111C, strain swi4, hits give low values 1.06 | locus YER155C, strain BEM2 (second series), hits give low values 1.07 | locus YER155C, strain BEM2, hits give low values 1.06 | locus YER167W, strain BCK2, hits give low values 1 | locus YFR010W, strain ubp6, hits give low values 1.01 | locus YGL086W, strain mad1, hits give low values 0.951 | locus YGL167C, strain pmr1, hits give low values 1.02 | locus YGL173C, strain kem1, hits give low values 0.904 | locus YGL227W, strain vid30, hits give low values 1.05 | locus YGL240W, strain doc1, hits give low values 0.918 | locus YGL248W, strain PDE1, hits give low values 0.952 | locus YGL253W, strain hxk2, hits give low values 0.963 | locus YGR078C, strain PAC10, hits give low values 0.877 | locus YGR135W, strain pre9, hits give low values 0.949 | locus YHR027C, strain rpn1, hits give low values 0.981 | locus YHR030C, strain SLT2, hits give low values 1.02 and 0.96 | locus YHR079C, strain IRE1 (second series), hits give low values 0.979 | locus YHR079C, strain IRE1, hits give low values 0.968 | locus YHR094C, strain hxt1, hits give low values 1.03 | locus YHR129C, strain ARP1, hits give low values 0.993 | locus YHR142W, strain chs7, hits give low values 0.946 | locus YHR200W, strain rpn10, hits give low values 1.01 | locus YIL066C, strain RNR3, hits give low values 0.913 | locus YIL073C, strain SPO22, hits give low values 1.01 | locus YIL125W, strain kgd1, hits give low values 1 | locus YIR030C, strain dcg1, hits give low values 0.999 | locus YJL092W, strain hpr5, hits give low values 1.02 | locus YJL095W, strain BCK1 (second series), hits give low values 1 | locus YJL095W, strain BCK1, hits give low values 0.861 and 1 | locus YJL115W, strain asf1, hits give low values 1.05 | locus YJL129C, strain trk1, hits give low values 0.946 | locus YJL134W, strain LCB3, hits give low values 1.03 | locus YJL154C, strain vps35, hits give low values 1.05 | locus YJL164C, strain tpk1, hits give low values 0.952 | locus YJL166W, strain qcr8, hits give low values 0.973 | locus YJL168C, strain set2, hits give low values 1.02 | locus YJL187C, strain SWE1 (second series), hits give low values 0.931 | locus YJL187C, strain SWE1, hits give low values 1.02
active: locus YBR009C, strain hhf1, hits give low values 0.894 | locus YDL035C, strain GPR1, hits give low values 0.853 | locus YDR137W, strain rgp1, hits give low values 0.738 | locus YDR195W, strain ref2 1.25 [resistant] | locus YDR392W, strain spt3, hits give low values 0.617 | locus YGL078C, strain dbp3, hits give low values 0.904 | locus YGR252W, strain gcn5, hits give low values 0.653 | locus YHR013C, strain ard1, hits give low values 1.17 [resistant]
